Source: PubChem
Shown are actives, neighbours in structure and some others; about 3.6% of the full set was active somewhere.
TROY signal inh – inhibitors of TROY-dependent NF-kB signaling | Q293 LMP1-TROYcd NF-kB luciferase reporter, 4 h | 360,000 tested, 0.98% active | inhibition, % at 10 µM;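 active = compounds whose plate-normalised and pattern-corrected inhibition of the luciferase reporter signal at the single screening dose is 50% or more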
HSF1 activator – increases HSF-1 driven luciferase reporter signal; AID 504408; NIH3T3-HGL HSF-1 luciferase reporter, MG132, 8 h; 100% = twice DMSO control signal; 300,000 tested, 1.7% active; activation, % at 9 µM;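 active = mean replicate activation of at least 50% with a set share of replicates each reaching 50%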
EBV LMP1 NFkB – inhibitors of Epstein-Barr LMP1-induced NF-kappaB reporter; LMP1-induced NF-kappaB luciferase reporter cells, luminescence; inhibition, % at 12.5 µM; 350,000 tested, 0.69% active; in the data active = inhibition above about 41%
LGR2 inh – blocks bursicon-induced cAMP signaling via Drosophila LGR2; HEK293 LGR2, CRE-luciferase, bursicon-stimulated, 4 h; inhibition, % at 9.99 µM; 380,000 tested, 0.35% active; AID 720647;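 active = drop in luminescence signal, shown as inhibition above about 50% in the replicate tests, limit read from the data, passing the limit was not always enough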;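 also: agonist challenge used bursicon conditioned medium at about half maximal strength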
HSF1 inh – HSF1 inhibition; NIH3T3-HGL HSE-luciferase, MG132-induced, luminescence 8 h; active compounds read low; activity change, negative = inhibition, % at 7.5 µM (by protocol); 300,000 tested, 0.77% active; AID 2098;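 active = more than half of replicate wells show activity change below -50%, luminescence cut by over half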;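 also: luciferase reports HSF-1 transcriptional activity via heat shock element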
TWEAK-Fn14 inh – blocks TWEAK-Fn14 interaction in a reporter cell assay; AID 1159606; 360,000 tested, 2% active; TWEAK-stimulated Fn14 reporter cells, luciferase luminescence, 8 h; inhibition, % at 10 µM; in the data active = inhibition above about 50%
Numbers stand for hits; 0 = inactive; - = no result shown; ! = not confirmed by another sample.

SMILES	TROY signal inh	HSF1 activator	EBV LMP1 NFkB	LGR2 inh	HSF1 inh	TWEAK-Fn14 inh
Cc1nn(-c2ccccc2)c(Cl)c1/C=N/NC(=O)c1cccc(S(=O)(=O)N2CCCC2)c1	0	0	0	0	0	62
O=C(Nc1ccc(F)cc1)c1nc(S(=O)(=O)Cc2ccccc2)ncc1Cl	69	0	0	0	-85	79
O=C(O)c1cccc(-n2cccc2/C=C2/NC(=O)N(c3cccc(Cl)c3)C2=O)c1	0	0	0	0	0	58
CCC(=O)N1[C@H](CO)[C@@H](c2ccc(C3=CCCC3)cc2)[C@@H]1CNC(=O)CN(C)C	-	-	-	0	-	-
COc1ccc(OC)c(S(=O)(=O)Oc2ccc(N)c3ccccc23)c1	0	0	0	0	0	87
O=C(Nc1ccc(N2CCN(C(=O)c3ccccc3)CC2)c(Cl)c1)c1ccc(Br)o1	0	0	0	89	0	0
COc1cc([N+](=O)[O-])ccc1-c1ccc(/C=N\n2cnnc2)o1	0	0	0	0	0	0
COc1ccccc1-c1ccc(C2[C@@H]3CN(S(=O)(=O)c4ccc(F)cc4)C[C@H]2N3)cc1 (stereo partly specified)	-	-	-	0	-	-
Fc1cccc(Cl)c1/C=C/c1cnc2ccccc2n1	0	0	0	91	0	0
O=C(Nc1nnc(COc2ccc(Cl)cc2)s1)c1ccc([N+](=O)[O-])cc1	0	0	0	-	0	0
COc1ccc(C(=S)N2CCOCC2)cc1OC(=O)c1ccc([N+](=O)[O-])cc1[N+](=O)[O-]	0	0	0	0	0	100
C[C@@H]1CN([C@@H](C)CO)S(=O)(=O)c2ccc(Br)cc2O[C@@H]1CN(C)Cc1ccccc1	-	-	-	0	-	-
O=C(C[C@H]1CC[C@H](NC(=O)c2ccncc2)[C@@H](CO)O1)Nc1ccccc1	-	-	-	0	-	-
O=C(Nc1nc(-c2ccccc2)c(-c2ccccc2)s1)c1ccc(S(=O)(=O)N2CCCCC2)cc1	0	0	0	0	0	0
C[C@H]1CN([C@@H](C)CO)C(=O)c2cc(NC(=O)Cn3cnnn3)ccc2O[C@H]1CN(C)C(=O)Nc1ccc(F)cc1	-	-	-	0	-	-
CCOC(=O)/C=C/C(=O)Nc1ccc(S(=O)(=O)N(C)c2ccccc2)cc1	0	67	0	0	0	0
CCCc1cc(=O)oc2cc(C)cc(OCC(=O)NCCCn3ccnc3)c12	0	0	0	0	-76	0
Cc1cccc(OCc2n(CC(=O)OC3CC(C)CCC3C(C)C)c3ccccc3[n+]2C)c1 (stereo unspecified)	64	0	0	-	0	75
CCOC(=O)c1c(NC(=O)c2nn(CC)cc2Br)sc2c1CCCCC2	0	-	0	-	-	0
COCCCNCCOc1ccc(C)cc1[N+](=O)[O-]	0	59	0	0	0	0
C[C@@H](NC(=O)C[C@H]1C[C@H]2c3cc(NC(=O)Nc4ccccc4F)ccc3O[C@H]2[C@H](CO)O1)c1ccccc1	-	-	-	0	-	-
COCC(C)n1c(-c2ccc3c(c2)NC(=O)CO3)csc1=Nc1ccc(OC(F)F)cc1 (stereo unspecified)	52.1!	0	0	0	0	63.2!
Cc1nc2ccc(NC(=O)c3cc(S(=O)(=O)N(C)c4ccccc4)ccc3Cl)cc2s1	0	0	0	0	0	0
Cc1ccc(NC(=O)c2cc(-c3cc(Cl)ccc3C)n[nH]2)cc1NS(C)(=O)=O	0	-	-	0	-	64
N#CCc1c(C#N)c(N)nc(N2CCN(S(=O)(=O)c3ccccc3F)CC2)c1C#N	0	173	0	0	0	0
SMILES	TROY signal inh	HSF1 activator	EBV LMP1 NFkB	LGR2 inh	HSF1 inh	TWEAK-Fn14 inh
O=c1cc(-c2ccccc2Cl)oc2c(NS(=O)(=O)c3cc(Cl)cc(Cl)c3O)ccc(O)c12	68.4	0	0	-	0	65.1
COc1ccc(-c2ccc3c(c2)[C@H]2[C@H](CCN2C(=O)CN2CCOCC2)[C@@H](CO)N3)cc1	-	-	-	0	-	-
CCOc1ccc2nc(NC(=O)Nc3cccs3)sc2c1	0	80	0	0	0	0
COc1ccccc1OCc1nnc(SCC(=O)N2CCCC2)o1	0	0	0	0	0	0
COc1ccc2c3c([nH]c2c1)[C@H](CO)NCC31CCN(C(=O)Nc2ccc(F)cc2F)CC1	-	-	-	0	-	-
Cc1cc(C(F)(F)F)n2ncc(-c3ccc(F)cc3)c2n1	0	0	0	0	0	0
CN1CCN(S(=O)(=O)c2ccc(NC(=S)NC(=O)C(C)(C)C)cc2)CC1	0	-	0	0	-	0
CC(C)C#Cc1cnc2c(c1)C(=O)N([C@@H](C)CO)C[C@H](C)[C@H](CN(C)C(=O)c1cnccn1)O2	-	-	-	0	-	-
Cc1ccc(-c2cc(NC(=O)CSc3n[nH]c(N)n3)n(-c3ccccc3)n2)cc1	0	0	0	-	0	0
C[C@@H]1CN([C@@H](C)CO)S(=O)(=O)c2ccc(C3=CCCCC3)cc2O[C@H]1CN(C)CC1CC1	-	-	-	0	-	-
